13 targets from the supplement of paper PMC6378613 can be followed below.

Compound in the assay: Cc1ccc(-c2ccc3c(ccc4sc5c(c43)NC[C@@H](C)NC5=O)n2)cn1
The assay can be described thus: kinase activity remaining relative to vehicle control; higher = less inhibition. How it is done:
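In vitro radiometric kinase profiling of the MK2 inhibitor PF-3644022 at 0.1, 1 and 10 µM against a panel of kinases (MRC International Centre for Kinase Profiling, Dundee). Read-out is % kinase activity remaining relative to the vehicle control, mean of n=2.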

Chain of UniProt P51812 (P51812 whole entry, looked up): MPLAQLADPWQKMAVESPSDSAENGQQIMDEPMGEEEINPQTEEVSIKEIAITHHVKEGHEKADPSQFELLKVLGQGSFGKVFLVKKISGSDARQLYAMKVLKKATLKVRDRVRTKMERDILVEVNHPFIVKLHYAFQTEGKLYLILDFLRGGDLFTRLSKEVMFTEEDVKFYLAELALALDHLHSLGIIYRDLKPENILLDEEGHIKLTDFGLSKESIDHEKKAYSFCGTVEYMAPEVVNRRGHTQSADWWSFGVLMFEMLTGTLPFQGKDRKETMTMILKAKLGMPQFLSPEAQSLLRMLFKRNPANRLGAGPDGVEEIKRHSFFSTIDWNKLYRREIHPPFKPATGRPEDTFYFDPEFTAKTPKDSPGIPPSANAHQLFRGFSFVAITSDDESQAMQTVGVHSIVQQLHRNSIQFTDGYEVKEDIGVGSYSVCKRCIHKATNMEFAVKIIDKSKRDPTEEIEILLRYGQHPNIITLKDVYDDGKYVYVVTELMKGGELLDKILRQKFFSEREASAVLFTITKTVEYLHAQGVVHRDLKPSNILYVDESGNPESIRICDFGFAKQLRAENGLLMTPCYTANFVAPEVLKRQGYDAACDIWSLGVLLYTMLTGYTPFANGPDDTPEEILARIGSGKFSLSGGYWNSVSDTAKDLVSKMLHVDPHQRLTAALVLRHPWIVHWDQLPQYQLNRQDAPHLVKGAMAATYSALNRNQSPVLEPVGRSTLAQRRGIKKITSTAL
Chain of UniProt P00519 (P00519 whole entry, looked up): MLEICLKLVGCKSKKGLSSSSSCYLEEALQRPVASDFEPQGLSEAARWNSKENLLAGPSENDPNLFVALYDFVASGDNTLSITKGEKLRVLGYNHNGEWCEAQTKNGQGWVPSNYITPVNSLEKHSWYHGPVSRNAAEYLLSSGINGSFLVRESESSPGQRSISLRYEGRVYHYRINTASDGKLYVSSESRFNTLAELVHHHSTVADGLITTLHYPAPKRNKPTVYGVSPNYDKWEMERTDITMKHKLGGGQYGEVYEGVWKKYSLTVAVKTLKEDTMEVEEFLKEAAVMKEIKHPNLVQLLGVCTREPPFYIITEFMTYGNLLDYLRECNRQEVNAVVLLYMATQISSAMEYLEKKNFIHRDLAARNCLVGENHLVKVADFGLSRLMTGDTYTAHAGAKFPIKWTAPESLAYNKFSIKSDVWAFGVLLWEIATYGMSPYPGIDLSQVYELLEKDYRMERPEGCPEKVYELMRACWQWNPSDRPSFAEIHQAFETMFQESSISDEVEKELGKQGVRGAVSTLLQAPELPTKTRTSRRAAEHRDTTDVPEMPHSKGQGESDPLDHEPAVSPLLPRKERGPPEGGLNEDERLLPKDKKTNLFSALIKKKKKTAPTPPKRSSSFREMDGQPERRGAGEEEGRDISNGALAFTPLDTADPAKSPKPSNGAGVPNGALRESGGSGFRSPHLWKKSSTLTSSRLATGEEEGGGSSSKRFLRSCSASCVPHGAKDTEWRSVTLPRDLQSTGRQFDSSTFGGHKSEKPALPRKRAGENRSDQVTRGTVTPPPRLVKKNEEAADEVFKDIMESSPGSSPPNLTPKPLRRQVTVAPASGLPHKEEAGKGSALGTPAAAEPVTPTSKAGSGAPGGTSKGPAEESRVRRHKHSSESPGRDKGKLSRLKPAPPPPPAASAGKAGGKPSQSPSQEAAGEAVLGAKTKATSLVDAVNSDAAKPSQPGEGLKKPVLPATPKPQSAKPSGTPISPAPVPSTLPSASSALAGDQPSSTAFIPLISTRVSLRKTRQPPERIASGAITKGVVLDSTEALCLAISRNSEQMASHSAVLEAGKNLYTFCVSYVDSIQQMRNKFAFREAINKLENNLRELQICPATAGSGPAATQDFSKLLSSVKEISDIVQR
Chain of UniProt P53350 (P53350 whole entry, looked up): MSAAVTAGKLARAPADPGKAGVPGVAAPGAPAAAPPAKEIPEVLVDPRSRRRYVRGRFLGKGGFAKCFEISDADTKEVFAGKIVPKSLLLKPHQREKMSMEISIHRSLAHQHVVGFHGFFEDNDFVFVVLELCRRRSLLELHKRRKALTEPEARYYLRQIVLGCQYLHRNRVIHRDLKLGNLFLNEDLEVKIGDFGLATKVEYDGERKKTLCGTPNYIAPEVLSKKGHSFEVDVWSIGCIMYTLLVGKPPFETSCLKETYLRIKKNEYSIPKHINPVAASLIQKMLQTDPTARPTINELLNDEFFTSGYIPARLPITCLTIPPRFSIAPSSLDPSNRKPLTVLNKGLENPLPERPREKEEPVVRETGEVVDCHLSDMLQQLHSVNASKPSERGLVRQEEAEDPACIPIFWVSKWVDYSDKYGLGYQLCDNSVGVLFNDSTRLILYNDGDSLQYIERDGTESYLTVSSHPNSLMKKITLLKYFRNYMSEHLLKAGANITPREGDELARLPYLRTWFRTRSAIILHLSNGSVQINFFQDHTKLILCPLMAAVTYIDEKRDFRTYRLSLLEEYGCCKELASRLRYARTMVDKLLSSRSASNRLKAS
Chain of UniProt Q9P289 (Q9P289 whole entry, looked up): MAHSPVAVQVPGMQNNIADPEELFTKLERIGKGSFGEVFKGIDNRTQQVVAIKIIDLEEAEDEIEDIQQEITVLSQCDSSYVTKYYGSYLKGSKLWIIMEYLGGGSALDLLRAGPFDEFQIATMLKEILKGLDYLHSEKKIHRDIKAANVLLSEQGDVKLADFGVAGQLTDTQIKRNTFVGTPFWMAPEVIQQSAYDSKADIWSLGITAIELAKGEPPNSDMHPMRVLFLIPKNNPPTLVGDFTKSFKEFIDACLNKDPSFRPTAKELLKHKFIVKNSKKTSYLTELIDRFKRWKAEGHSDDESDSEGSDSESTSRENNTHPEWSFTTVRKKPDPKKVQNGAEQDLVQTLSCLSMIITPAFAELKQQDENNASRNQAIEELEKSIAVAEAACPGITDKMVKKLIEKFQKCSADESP
Chain of UniProt P51955 (P51955 whole entry, looked up): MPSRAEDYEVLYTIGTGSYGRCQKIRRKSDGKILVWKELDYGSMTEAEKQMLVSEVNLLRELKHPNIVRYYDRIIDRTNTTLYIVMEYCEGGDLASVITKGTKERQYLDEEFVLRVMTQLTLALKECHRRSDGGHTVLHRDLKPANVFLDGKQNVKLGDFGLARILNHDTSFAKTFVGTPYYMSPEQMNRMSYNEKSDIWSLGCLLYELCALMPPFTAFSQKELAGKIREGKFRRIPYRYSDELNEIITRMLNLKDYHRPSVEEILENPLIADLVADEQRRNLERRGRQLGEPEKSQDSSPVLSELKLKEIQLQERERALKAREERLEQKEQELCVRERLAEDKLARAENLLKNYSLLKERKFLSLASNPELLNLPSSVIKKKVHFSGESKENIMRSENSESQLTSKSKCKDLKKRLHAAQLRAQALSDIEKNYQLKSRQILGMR
Chain of UniProt Q8IWQ3 (Q8IWQ3 whole entry, looked up): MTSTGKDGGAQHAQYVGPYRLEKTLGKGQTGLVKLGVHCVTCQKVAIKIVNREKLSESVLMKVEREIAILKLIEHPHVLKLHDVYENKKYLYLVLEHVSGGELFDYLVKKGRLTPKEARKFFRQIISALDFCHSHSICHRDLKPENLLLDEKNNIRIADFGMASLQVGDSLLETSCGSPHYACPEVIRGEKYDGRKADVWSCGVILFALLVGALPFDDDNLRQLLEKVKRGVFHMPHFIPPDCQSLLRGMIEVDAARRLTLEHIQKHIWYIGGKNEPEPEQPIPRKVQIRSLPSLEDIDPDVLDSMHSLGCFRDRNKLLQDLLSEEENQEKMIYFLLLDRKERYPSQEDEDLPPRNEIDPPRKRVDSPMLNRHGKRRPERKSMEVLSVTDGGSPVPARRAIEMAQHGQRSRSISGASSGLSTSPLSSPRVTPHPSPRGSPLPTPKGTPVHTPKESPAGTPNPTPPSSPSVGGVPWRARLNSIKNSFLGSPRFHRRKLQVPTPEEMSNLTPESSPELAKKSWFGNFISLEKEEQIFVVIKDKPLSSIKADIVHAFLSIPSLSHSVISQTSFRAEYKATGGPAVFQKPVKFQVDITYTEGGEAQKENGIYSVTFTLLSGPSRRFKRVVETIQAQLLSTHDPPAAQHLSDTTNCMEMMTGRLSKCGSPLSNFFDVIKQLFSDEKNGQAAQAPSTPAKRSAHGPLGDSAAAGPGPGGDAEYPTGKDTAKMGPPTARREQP
Chain of UniProt Q9P1W9 (Q9P1W9 whole entry, looked up): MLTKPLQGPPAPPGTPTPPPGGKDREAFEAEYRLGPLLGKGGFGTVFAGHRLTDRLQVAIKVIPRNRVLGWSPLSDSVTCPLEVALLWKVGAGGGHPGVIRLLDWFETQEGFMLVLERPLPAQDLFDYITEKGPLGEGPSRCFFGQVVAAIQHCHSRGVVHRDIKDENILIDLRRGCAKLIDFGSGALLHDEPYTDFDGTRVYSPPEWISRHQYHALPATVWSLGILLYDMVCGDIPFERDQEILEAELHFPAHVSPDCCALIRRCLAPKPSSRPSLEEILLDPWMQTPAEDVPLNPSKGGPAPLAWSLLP
Chain of UniProt Q8TD08 (Q8TD08 whole entry, looked up): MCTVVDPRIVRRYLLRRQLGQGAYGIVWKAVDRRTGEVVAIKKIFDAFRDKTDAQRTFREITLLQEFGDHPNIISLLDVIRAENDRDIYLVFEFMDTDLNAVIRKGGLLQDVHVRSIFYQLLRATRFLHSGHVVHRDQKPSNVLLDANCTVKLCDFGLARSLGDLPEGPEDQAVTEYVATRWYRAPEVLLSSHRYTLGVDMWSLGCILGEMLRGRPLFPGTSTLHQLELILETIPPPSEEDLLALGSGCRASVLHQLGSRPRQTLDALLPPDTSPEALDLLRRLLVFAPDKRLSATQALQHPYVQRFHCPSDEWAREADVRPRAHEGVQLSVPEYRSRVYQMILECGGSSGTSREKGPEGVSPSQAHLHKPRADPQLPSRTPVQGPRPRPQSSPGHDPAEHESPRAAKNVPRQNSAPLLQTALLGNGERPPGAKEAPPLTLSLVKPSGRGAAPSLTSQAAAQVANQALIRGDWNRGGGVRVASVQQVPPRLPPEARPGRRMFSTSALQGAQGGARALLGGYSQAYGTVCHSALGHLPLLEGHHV

Regarding NEK2a (UniProt P51955), the kinase activity remaining (inhibitor concentration 0.1 µM) came to 108%, the kinase activity remaining (inhibitor concentration 1 µM) came out at 99% and the kinase activity remaining (inhibitor concentration 10 µM) worked out at 88%.

Turning to ABL (UniProt P00519), the kinase activity remaining is, setting by setting: (inhibitor concentration 0.1 µM) 120%; (inhibitor concentration 1 µM) 113%; (inhibitor concentration 10 µM) 76%.

Take RSK2 (UniProt P51812): the kinase activity remaining came out at 104% (inhibitor concentration 0.1 µM), 79% (inhibitor concentration 1 µM) and 50% (inhibitor concentration 10 µM).

Regarding SmMLCK, the kinase activity remaining came to 118% (inhibitor concentration 0.1 µM), 112% (inhibitor concentration 1 µM) and 110% (inhibitor concentration 10 µM).

On to GSK3 beta, for which the kinase activity remaining (inhibitor concentration 0.1 µM) turned out to be 126%, the kinase activity remaining (inhibitor concentration 1 µM) came out at 99% and the kinase activity remaining (inhibitor concentration 10 µM) amounted to 88%.

For ERK8 (UniProt Q8TD08), the kinase activity remaining (inhibitor concentration 0.1 µM) is 96%, the kinase activity remaining (inhibitor concentration 1 µM) was found to be 79% and the kinase activity remaining (inhibitor concentration 10 µM) turned out to be 38%.

Take ROCK 2: the kinase activity remaining is 112% (inhibitor concentration 0.1 µM), 96% (inhibitor concentration 1 µM) and 95% (inhibitor concentration 10 µM).

For the target MAPKAP-K2, the kinase activity remaining came to 24% (inhibitor concentration 0.1 µM), 9% (inhibitor concentration 1 µM) and 2% (inhibitor concentration 10 µM).

With HIPK3 (UniProt Q9H422), the kinase activity remaining amounted to 112% (inhibitor concentration 0.1 µM), 108% (inhibitor concentration 1 µM) and 96% (inhibitor concentration 10 µM).

For the target BRSK2 (UniProt Q8IWQ3), the kinase activity remaining (inhibitor concentration 0.1 µM) came out at 77%, the kinase activity remaining (inhibitor concentration 1 µM) worked out at 32% and the kinase activity remaining (inhibitor concentration 10 µM) amounted to 8%.

Take PLK1 (UniProt P53350): the kinase activity remaining by setting is: (inhibitor concentration 0.1 µM) 102%; (inhibitor concentration 1 µM) 114%; (inhibitor concentration 10 µM) 98%.

Take MST4 (UniProt Q9P289): the kinase activity remaining (inhibitor concentration 0.1 µM) came to 99%, the kinase activity remaining (inhibitor concentration 1 µM) worked out at 101% and the kinase activity remaining (inhibitor concentration 10 µM) came to 91%.

PIM2 (UniProt Q9P1W9): the kinase activity remaining (inhibitor concentration 0.1 µM) turned out to be 103%, the kinase activity remaining (inhibitor concentration 1 µM) came to 103% and the kinase activity remaining (inhibitor concentration 10 µM) was determined as 66%.
